The values that follow come from PubChem BioAssay.

Assay [1] in a line: compounds binding Alexa647 anti-His antibody – biochemical, small-molecule microarray, 635 nm fluorescence, artefact control for SMM control protein annotation, primary screen (AID 1128).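 Note: score merges feature fluorescence with signal-to-noise for each printed compound spot.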 To be noted: higher = more signal.
Assay [2] concerns Human papillomavirus type 1a E7 protein (residues 1-88). The assay can be described thus: HPV1a E7 small-molecule binders, primary screen, biochemical, small-molecule microarray, residues 1-88, 635 nm (AID 1129). To be noted: small-molecule microarray binding, fluorescence 635 nm; higher = more signal.
The target of assay [3] is Focal adhesion kinase 1 (Homo sapiens) (UniProt Q05397). The assay can be described thus: PTK2 protein binding on printed compound slides – biochemical, small-molecule microarray, 635/667 nm fluorescence, BSA, DTT, primary screen (AID 1130).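 Note: composite of spot emission at 667 nm and signal to noise over triplicate slides.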 The settings on record: 635 nm fluorescence, higher = more signal.
For assay [4], the system named is Fibrinogen (Alexa647-labelled). Put plainly: Alexa647-fibrinogen binding to printed small molecules – biochemical, small-molecule microarray, 635/667 nm fluorescence, artefact control for SMM control-protein annotation, profiling panel (AID 1131).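 Note: z-score merges 667 nm fluorescence with per-spot signal-to-noise over triplicate slides.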 The settings on record: fibrinogen-A647 binding fluorescence, higher = more signal.
Assay [5] has as its target Follistatin (Homo sapiens) (UniProt P19883). The assay can be described thus: FST protein binding to printed compounds – biochemical, small-molecule microarray, 635/667 nm fluorescence, primary screen (AID 1132). To be noted: 635 nm fluorescence, higher = more signal.
For assay [6], the target named is Fibroblast growth factor 2 (Homo sapiens) (UniProt P09038). Put plainly: basic fibroblast growth factor binding to printed compounds – biochemical, small-molecule microarray, 635/667 nm fluorescence, primary screen (AID 1133). To be noted: FGF2, fluorescence 635/667, higher = more signal.
Assay [7] can be described thus: JC-1 mitochondrial potential readout, lung cancer cells – cell-based, A549, JC-1 fluorescence, basal, 24 h, 100 nL, profiling panel (AID 1138).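 Note: A549 lung adenocarcinoma cells under basal conditions with no added stimulus; test concentration not given here.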 To be noted: higher = more signal.
The next assay has as its system Lefty1. The assay can be described thus: Lefty1 protein binding to printed compounds – biochemical, small-molecule microarray, 635/667 nm fluorescence, primary screen (AID 1139). The settings on record: fluorescence 635/667, higher = more signal.
For assay [8], the system named is wheat germ agglutinin (Triticum aestivum), Alexa647-labelled. Put plainly: Alexa647-WGA lectin binding to printed small molecules – biochemical, small-molecule microarray, 635/667 nm fluorescence, artefact control for SMM control-protein annotation, profiling panel (AID 1140).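 Note: score merges 667 nm feature emission with signal to noise over triplicate slides.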 To be noted: WGA-A647 binding, 635 nm fluorescence, higher = more signal.
Assay [9] addresses Luciferin 4-monooxygenase (Photinus pyralis) (UniProt P08659). Put plainly: inhibition of purified Photinus pyralis luciferase – biochemical, luminescence, purified enzyme, 2006 set, primary screen (AID 1141).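 Note: cell-free assay with purified firefly luciferase at 100 ng per well in PBS; test concentration not given here.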 To be noted: purified firefly luciferase, SteadyGlo luminescence, 30 min; higher = more signal, called active from +8 up or from −8 down.
For assay [10], the system named is Wnt5a (protein binding on small-molecule microarray). The assay can be described thus: small molecules binding Wnt5a protein – biophysical, small-molecule microarray, 635/667 nm fluorescence, primary screen (AID 1142).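 Note: fluorescence read at 667 nm with signal to noise per printed feature.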 To be noted: 635 nm fluorescence, higher = more signal.
The nature of assay [11]: ATP-based viability of Huh7 replicon cells – cell-based, CellTiter-Glo luminescence, basal, 48 h, cytotoxicity control for HCV replication inhibitor project, primary screen (AID 1143).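 Note: Huh7 hepatoma cells carrying a hepatitis C replication reporter with no stimulus; test concentration not given here.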 To be noted: higher = more signal, called active from +8 up or from −8 down. (In general: A replicon is a self-replicating genome or part of one, used to study replication in cells.)
Assay [12] in a line: Pseudomonas biofilm growth suppression – PAO1 strain, BacTiter-Glo luminescence, LB-PBS, primary screen (AID 1144). The settings on record: P. aeruginosa PAO1 biofilm, 12 h, higher = more signal.
Assay [13] can be described thus: basal CRE-LacZ reporter activity in PC12 – cell-based, unstimulated, primary screen (AID 1145). The settings on record: no forskolin, luminescence, 4.5 h, higher = more signal, called active from +8 up or from −8 down.
The nature of assay [14]: forskolin-driven CRE-LacZ activity in PC12 – cell-based, CRE-LacZ reporter, forskolin-stimulated, primary screen (AID 1146).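 Note: PC12 cells with 6xCRE LacZ reporter stimulated by forskolin 10 µM; beta-galactosidase reporter signal reflecting CREB driven transcription.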 The settings on record: luminescence, 4.5 h, higher = more signal, called active from +8 up or from −8 down.
The target in assay [15] is Streptavidin (Streptomyces avidinii) (UniProt P22629). The assay can be described thus: compounds binding control protein streptavidin – biophysical, small-molecule microarray, 635/667 nm fluorescence, artefact control for SMM compound annotation, primary screen (AID 1147).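 Note: signal reflects streptavidin binding to arrayed compounds as a control protein.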 The settings on record: higher = more signal.
A short description of assay [16]: probe aInhba binding on compound microarray – biochemical, small-molecule microarray, 635/667 nm fluorescence, primary screen (AID 1148).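 Note: score merges 667nm spot fluorescence with signal-to-noise for antibody binding to printed compounds.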 The settings on record: higher = more signal.
The target of assay [17] is Torsin-1A (Homo sapiens) (UniProt O14656). The assay can be described thus: TOR1A wild-type binding on microarray – cell lysate, small-molecule microarray, lysate, 635/667 nm, primary screen (AID 1149). To be noted: COS7 hTOR1A-WT lysate, 635 nm fluorescence, higher = more signal.
The target is the same in assay [18]. The assay can be described thus: torsin A mutant lysate binding on microarrays – cell lysate, small-molecule microarray, COS7 lysate, 635/667 nm fluorescence, primary screen (AID 1150).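 Note: score pools 667 nm emission and signal to noise measuring lysate protein binding.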 To be noted: COS7 hTOR1A mutant lysate, 635 nm fluorescence, higher = more signal.
Assay [19] deals with Sonic hedgehog protein (Shh). The assay can be described thus: Sonic hedgehog microarray binding compounds – biochemical, small-molecule microarray, 635/667 nm fluorescence, primary screen (AID 1151).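 Note: Shh protein binding to compounds spotted on small-molecule microarray slides; score combines spot fluorescence intensity with signal-to-noise across triplicate slides.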 To be noted: 635 nm fluorescence, higher = more signal.

Activity calls are given as the source filed them. Unless noted, the rule behind the calls is not given here.

Chain of Luciferin 4-monooxygenase (Photinus pyralis) (P08659 whole entry, looked up): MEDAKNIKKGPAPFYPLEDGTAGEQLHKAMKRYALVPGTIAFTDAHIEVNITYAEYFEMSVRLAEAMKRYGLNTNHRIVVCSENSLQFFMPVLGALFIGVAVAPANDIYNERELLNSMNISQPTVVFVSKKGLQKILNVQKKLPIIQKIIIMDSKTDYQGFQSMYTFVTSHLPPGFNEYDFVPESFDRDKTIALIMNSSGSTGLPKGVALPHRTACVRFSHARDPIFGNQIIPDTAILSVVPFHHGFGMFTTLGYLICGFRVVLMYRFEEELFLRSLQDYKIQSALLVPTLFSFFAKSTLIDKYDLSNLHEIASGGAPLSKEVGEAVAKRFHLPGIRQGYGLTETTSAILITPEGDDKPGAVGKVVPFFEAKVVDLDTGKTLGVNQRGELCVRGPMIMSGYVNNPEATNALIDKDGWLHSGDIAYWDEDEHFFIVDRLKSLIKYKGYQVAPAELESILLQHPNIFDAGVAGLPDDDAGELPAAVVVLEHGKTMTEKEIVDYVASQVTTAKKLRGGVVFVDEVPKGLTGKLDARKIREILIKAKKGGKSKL
Chain of Torsin-1A (Homo sapiens) (O14656 whole entry, looked up): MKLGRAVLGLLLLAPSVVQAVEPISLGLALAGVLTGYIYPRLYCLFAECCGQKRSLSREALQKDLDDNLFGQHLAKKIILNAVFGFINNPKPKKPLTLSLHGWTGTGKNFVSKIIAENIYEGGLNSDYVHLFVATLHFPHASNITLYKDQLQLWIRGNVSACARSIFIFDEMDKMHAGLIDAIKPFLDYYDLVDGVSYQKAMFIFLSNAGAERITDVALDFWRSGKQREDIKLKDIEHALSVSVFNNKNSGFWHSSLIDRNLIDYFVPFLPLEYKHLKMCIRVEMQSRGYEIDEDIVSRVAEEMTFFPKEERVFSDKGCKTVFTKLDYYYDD
Chain of Focal adhesion kinase 1 (Homo sapiens) (Q05397 whole entry, looked up): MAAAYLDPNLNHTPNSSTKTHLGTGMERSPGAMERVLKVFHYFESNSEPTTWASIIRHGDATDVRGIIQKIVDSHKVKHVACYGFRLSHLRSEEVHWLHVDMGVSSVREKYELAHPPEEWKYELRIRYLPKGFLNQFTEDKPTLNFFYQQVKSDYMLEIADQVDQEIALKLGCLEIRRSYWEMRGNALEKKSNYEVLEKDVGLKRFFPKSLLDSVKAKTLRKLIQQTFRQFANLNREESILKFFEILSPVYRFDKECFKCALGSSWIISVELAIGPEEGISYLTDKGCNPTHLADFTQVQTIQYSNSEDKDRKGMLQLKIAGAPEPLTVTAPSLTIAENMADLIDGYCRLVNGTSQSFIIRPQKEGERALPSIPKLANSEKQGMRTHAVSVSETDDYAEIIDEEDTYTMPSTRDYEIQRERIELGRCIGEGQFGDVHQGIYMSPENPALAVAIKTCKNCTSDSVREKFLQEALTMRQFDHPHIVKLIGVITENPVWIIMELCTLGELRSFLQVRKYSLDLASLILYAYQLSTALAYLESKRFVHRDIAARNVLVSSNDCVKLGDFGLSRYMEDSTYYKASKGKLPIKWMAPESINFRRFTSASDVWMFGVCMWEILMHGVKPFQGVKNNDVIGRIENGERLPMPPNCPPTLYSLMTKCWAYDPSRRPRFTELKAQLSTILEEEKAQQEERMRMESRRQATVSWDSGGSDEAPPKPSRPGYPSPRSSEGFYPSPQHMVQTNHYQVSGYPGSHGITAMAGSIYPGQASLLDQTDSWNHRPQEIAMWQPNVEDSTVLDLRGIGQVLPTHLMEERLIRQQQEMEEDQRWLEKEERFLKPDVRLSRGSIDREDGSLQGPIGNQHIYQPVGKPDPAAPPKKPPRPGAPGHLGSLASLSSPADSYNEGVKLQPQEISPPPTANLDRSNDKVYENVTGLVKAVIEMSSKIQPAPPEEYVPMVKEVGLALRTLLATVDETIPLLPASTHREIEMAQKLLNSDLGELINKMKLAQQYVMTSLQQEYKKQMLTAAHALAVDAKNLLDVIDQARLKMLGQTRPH
Chain of Follistatin (Homo sapiens) (P19883 whole entry, looked up): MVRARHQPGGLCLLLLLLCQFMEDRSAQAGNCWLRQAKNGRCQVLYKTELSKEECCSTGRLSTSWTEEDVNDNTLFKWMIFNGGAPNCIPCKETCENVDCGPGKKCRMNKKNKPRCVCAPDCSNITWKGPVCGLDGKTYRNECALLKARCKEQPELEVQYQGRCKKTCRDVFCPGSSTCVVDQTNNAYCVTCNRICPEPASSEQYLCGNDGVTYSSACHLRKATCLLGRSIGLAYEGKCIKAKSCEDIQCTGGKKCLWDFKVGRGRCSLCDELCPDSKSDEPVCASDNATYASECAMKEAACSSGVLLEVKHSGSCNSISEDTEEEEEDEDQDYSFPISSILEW
Chain of Fibroblast growth factor 2 (Homo sapiens) (P09038 whole entry, looked up): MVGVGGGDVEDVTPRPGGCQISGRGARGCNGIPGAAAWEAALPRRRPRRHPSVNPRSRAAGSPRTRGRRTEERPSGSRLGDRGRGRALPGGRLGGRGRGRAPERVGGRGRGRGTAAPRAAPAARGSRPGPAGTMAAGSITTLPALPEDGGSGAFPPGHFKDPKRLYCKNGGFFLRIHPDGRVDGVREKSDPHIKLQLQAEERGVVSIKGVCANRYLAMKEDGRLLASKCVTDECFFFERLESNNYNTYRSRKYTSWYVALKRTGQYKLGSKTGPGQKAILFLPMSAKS
Chain of Streptavidin (Streptomyces avidinii) (P22629 whole entry, looked up): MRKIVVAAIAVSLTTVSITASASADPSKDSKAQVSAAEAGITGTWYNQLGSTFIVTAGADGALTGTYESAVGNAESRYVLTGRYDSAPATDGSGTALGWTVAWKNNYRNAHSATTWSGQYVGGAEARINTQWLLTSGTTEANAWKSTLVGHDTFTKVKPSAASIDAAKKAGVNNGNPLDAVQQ

As to `COC(=O)[C@@]1(Cc2ccccc2)[C@H]2c3cc(C(=O)N(C)C)n(Cc4nc5ccccc5[nH]4)c3C[C@H]2CN1C(=O)c1ccccc1`, the composite z-score in assay [1] was 1.85; in [2], 1.24; in [3], 0.872; in [4] it was 1.03; in assay [5] it was 0.804; in [6], -0.378. The composite z-score is -0.414 with Lefty1; 0.779 in assay [8]; 0.118 in assay [10]; 1.26 in assay [15]; 0.337 in assay [16]; 0.626 with Torsin-1A (Homo sapiens) [17]. Also, the values for the composite z-score (with Torsin-1A (Homo sapiens) [18]; in [19]) were 0.853 and -0.441, respectively. Further, the z-score is 0.157 in assay [7]; -1.77 (inactive) in [9]; -2.07 (inactive) in [11]; -0.142 (inactive) in [12]; 0.959 (inactive) in assay [13]; -0.0536 (inactive) in [14].
With `CCOC(=O)C=C1C[C@@H](c2cccc([N+](=O)[O-])c2)O[C@@H](c2cccc([N+](=O)[O-])c2)O1`, the composite z-score in assay [1] is 1.1; in assay [2], 1.11; in [3] it was 0.867; in [4], 0.871; in [5] it was 0.669; in assay [6], 0.715. Moreover, the composite z-score came out at 0.279 in the assay with Lefty1; 0.697 in assay [8]; 0.719 in assay [10]; 0.865 in assay [15]; 0.503 in [16]; 0.167 with Torsin-1A (Homo sapiens) [17]. The composite z-score in the assay with Torsin-1A (Homo sapiens) [18] came to 0.582; in assay [19], 0.147. The z-score was 3.03 in assay [7]; 1.31 (inactive) in assay [9]; -3.18 (inactive) in assay [11]; 0.397 (inactive) in assay [12]; -0.527 (inactive) in assay [13]; -0.495 (inactive) in [14].
Take `C=CCNC(=O)[C@H]1[C@@H]2C(=O)O[C@@H](c3ccccc3)[C@@H](c3ccccc3)N2[C@@H](c2ccc(OCCO)cc2)[C@]12C(=O)N(C(=O)OCCOC)c1ccc(C#CCC(C(=O)OC)C(=O)OC)cc12`: the composite z-score in assay [1] was 0.302; in assay [2] it was 1.2; in assay [3], 0.227; in assay [4], 0.94; in assay [5] it was 1.27; in [6], 0.252. The composite z-score with Lefty1 came to 1.27; in assay [8], 1.26; in assay [10], 1.12; in [15], 1.26; in [16] it was 0.389; with Torsin-1A (Homo sapiens) [17], 0.77. Besides, the composite z-score with Torsin-1A (Homo sapiens) [18] was 0.944; in [19], 1.96. The z-score was -0.933 in assay [7]; -0.515 (inactive) in assay [9]; -1.17 (inactive) in assay [11]; 0.0229 (inactive) in assay [12]; 0.0614 (inactive) in assay [13]; -0.228 (inactive) in assay [14].
For the compound `CCCNC(=O)[C@@]1(Sc2ccc(C)cc2)CC(=O)N(Cc2cc(C(F)(F)F)cc(C(F)(F)F)c2)[C@@H]1c1ccc(CO)cc1`, the composite z-score in [1] was 2.59; in assay [2] it was -0.0696; in [3], -0.251; in [4], -0.452; in assay [5], -0.245; in assay [6], -0.375. Moreover, the composite z-score is -0.675 with Lefty1; -0.037 in assay [8]; -0.139 in assay [10]; -1.08 in assay [15]; -0.0963 in [16]; -0.11 with Torsin-1A (Homo sapiens) [17]. The composite z-score in the assay with Torsin-1A (Homo sapiens) [18] was -0.155; in assay [19] it was -0.0508. Further, the z-score in assay [7] was -0.328; in assay [9], -0.297 (inactive); in [11], -4.41 (inactive); in [12], 0.503 (inactive); in [13], -0.554 (inactive); in assay [14], 0.448 (inactive).
On to `C=CCN1C(=O)[C@]2(O[C@H](CCO)[C@@H]([Si](C)(C)c3ccc(OC)cc3)[C@@H]2C)c2cc(N3C(=O)c4ccccc4Oc4ccccc43)ccc21`, for which the composite z-score in assay [1] is 0.309; in assay [2] it was 1.14; in assay [3], 0.215; in assay [4] it was 0.694; in [5], 0.157; in [6] it was 0.0857. The composite z-score is 0.591 in the assay on Lefty1; 0.51 in assay [8]; 0.169 in assay [10]; 0.763 in assay [15]; -0.045 in assay [16]; 0.493 with Torsin-1A (Homo sapiens) [17]. For the same compound, the composite z-score stood at 0.418 with Torsin-1A (Homo sapiens) [18] and 0.804 in assay [19]. Also, the z-score in assay [7] was -1.36; in assay [9], 0.368 (inactive); in [11], -7.94 (inactive); in [12], -0.323 (inactive); in assay [13], 22.6 (active); in assay [14], -3.24 (inactive).
